Results: PubChem BioAssay (Tox21)
Records with an inconclusive call do not appear. Unmarked numbers belong to inactive results. Calls of active or inactive are those of the source. Calls come from the whole dose curve; as a rule, active = well fitted curve in the direction sought with a large enough effect in the repeat runs; inconclusive = weak or mixed curves; inactive = no such curve, though single readings can be large; an effect the other way counts as inactive or inconclusive.

Experiment: qHTS RealTime-Glo MT Cell Viability Assay in HEK293 cells - 0 hour (AID 1224880); note: top concentration of the series differs between compounds; nearly all actives have a fitted effect of over 45% in size
Settings: RealTime-Glo luminescence; series mostly up to 76.8 µM; activity change, negative = cytotoxicity: at the top concentration
Method in brief: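 HEK293 cells mixed with RealTime-Glo reagents (NanoLuc plus cell-permeant prosubstrate) at 600 cells/well, preincubated 5 h at 37 C/5% CO2, then given 23 nL compound in DMSO. Nonlytic luminescence from viable cells was read at 0, 8, 16, 24, 32 and 40 h.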
% is set by controls: 0 for no effect and ±100 for the full control effect.

Row | Compound | activity change, negative = cytotoxicity
1 | CN(CCOc1ccc(NS(C)(=O)=O)cc1)CCc1ccc(NS(C)(=O)=O)cc1 | 27.3% [at 35.3 µM]
2 | C=COCCOCCOCCOC=C | -3.78%
3 | O=C(CCN1CCN(CCO)CC1)N1c2ccccc2Sc2ccc(C(F)(F)F)cc21 | -3.7% [at 35.3 µM]
4 | Cc1cccc2nccnc12 | 22.7%
5 | CC(C)CC(C)CC(C)CC(C)COC(=O)c1ccccc1C(=O)OCC(C)CC(C)CC(C)CC(C)C (stereo not given) | 9.21%
6 | C=CC(OCC)OCC | 4.06%
7 | CC(=O)CCCCn1c(=O)c2c(ncn2C)n(C)c1=O | 5.76% [at 35.3 µM]
8 | Cc1ccc2c(c1)OCC(=O)CO2 | -16.2%
9 | CC1(C)S[C@@H]2[C@H](N=CN3CCCCCC3)C(=O)N2[C@H]1C(=O)O | 11.3% [at 35.3 µM]
10 | O=C(OCC1(COC(=O)c2cccnc2)CCCC(COC(=O)c2cccnc2)(COC(=O)c2cccnc2)C1O)c1cccnc1 | -2.08% [at 35.3 µM]
11 | Cc1ccccc1N=O | -2.47%
12 | Cc1ccccc1OCC(O)CO (stereo not given) | 0.777% [at 35.3 µM]
13 | O=C(O)c1ccc(Cl)cc1Cl | -0.492%

Experiment: A CellTox Green Cytotoxicity Assay to monitor cytotoxicity in HEK293 cells - 32 hour (AID 1224881); note: nearly all actives have a fitted effect of over 40% in size; note: potency is the fitted concentration of half-maximal effect
Settings: CellTox Green fluorescence; series mostly up to 76.8 µM; cytotoxicity increase: at the top concentration
Method in brief: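 HEK293 cells premixed with CellTox Green dye were seeded at 600 cells/well and left 5 h at 37 C/5% CO2 before pin transfer of 23 nL compound in DMSO. Fluorescence from dye bound to dead-cell DNA was read during 40 h treatment.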

Row | Compound | cytotoxicity increase | Potency
14 | O=C(CCNNC(=O)c1ccncc1)NCc1ccccc1 | 0.103% [at 35.3 µM] | –
15 | CCCN1C[C@H](CSC)C[C@@H]2c3cccc4[nH]cc(c34)C[C@H]21 | 0.96% [at 35.3 µM] | –
16 | CC(C)NCC(O)COc1ccc(COCCOC(C)C)cc1 (stereo not given) | 0.337% [at 35.3 µM] | –
17 | O=C(O)c1cc(Br)c(O)c(Br)c1 | -16.2% | –
18 | C[Si](C)=O | 10.3% [at 6.97 µM] | –
19 | Oc1ccccc1-c1nnco1 | -16.3% [at 35.3 µM] | –
20 | O=C1c2ccccc2C(=O)C1c1ccccc1 | -2.46% [at 35.3 µM] | –
21 | CC(=O)N[C@@H](CCC(=O)O)C(=O)O | 0.0998% [at 35.3 µM] | –
22 | Cc1cccc(C)c1NC(=O)c1ccccc1C(=O)O | -1.66% [at 35.3 µM] | –
23 | Oc1cn2c(n1)Nc1ccc(Cl)c(Cl)c1C2 | -4.2% [at 15.8 µM] | –
24 | c1ccc2c(c1)ccc1c3ccccc3ccc21 | 1.74% [at 35.3 µM] | –
25 | C=C(C)C(=O)OCCOP(=O)(O)OCCOC(=O)C(=C)C | -0.199% | –
26 | CC(C)CCCC(C)(C)O | 3.5% | –
27 | CCCCCCCCSCC | -1.55% | –
28 | CCOc1cc(NC(C)=O)ccc1C(=O)OC | 7.7% [at 35.3 µM] | –
29 | COc1cc2c(cc1OC)[C@@H]1CC(=O)[C@@H](CC(C)C)CN1CC2 | 1.82% [at 35.3 µM] | –
30 | COC(=O)c1ccccc1C(=O)c1ccc(OCCN2CCCCC2)cc1 | 1.89% [at 35.3 µM] | –
31 | COc1cc(C(=S)N2CCOCC2)cc(OC)c1OC | 1.45% [at 35.3 µM] | –
32 | CC(N)C(=O)OC(C)(C)Cc1ccc(Cl)cc1 (stereo not given) | -16.2% [at 35.3 µM] | –

Row | Compound | cytotoxicity increase | Potency
33 | CCCCCCCCCCCCCC | -9.26% | –
34 | CCCCCCN | -5.9% | –
35 | CN(C)c1ccc(C=O)cc1 | -16.4% | –
36 | O=S(=O)(O)c1cc(O)c2ccc(Nc3ccccc3)cc2c1 | 1.06% | –
37 | CCCCOCCOC(=O)COc1nc(Cl)c(Cl)cc1Cl | 13.8% | –
38 | CN(CCOc1ccc(NS(C)(=O)=O)cc1)CCc1ccc(NS(C)(=O)=O)cc1 | -2.09% [at 35.3 µM] | –
39 | C=COCCOCCOCCOC=C | 2.94% | –
40 | O=C(CCN1CCN(CCO)CC1)N1c2ccccc2Sc2ccc(C(F)(F)F)cc21 | 1.74% [at 35.3 µM] | –
41 | Cc1cccc2nccnc12 | – | 24.5 µM (active)
42 | CC(C)CC(C)CC(C)CC(C)COC(=O)c1ccccc1C(=O)OCC(C)CC(C)CC(C)CC(C)C (stereo not given) | -3.23% | –
43 | C=CC(OCC)OCC | -1.84% | –
44 | CC(=O)CCCCn1c(=O)c2c(ncn2C)n(C)c1=O | 0.955% [at 35.3 µM] | –
45 | Cc1ccc2c(c1)OCC(=O)CO2 | -6.67% | –
46 | CC1(C)S[C@@H]2[C@H](N=CN3CCCCCC3)C(=O)N2[C@H]1C(=O)O | -1.55% [at 35.3 µM] | –
47 | O=C(OCC1(COC(=O)c2cccnc2)CCCC(COC(=O)c2cccnc2)(COC(=O)c2cccnc2)C1O)c1cccnc1 | 11.1% [at 35.3 µM] | –
48 | Cc1ccccc1N=O | -11.6% | –
49 | Cc1ccccc1OCC(O)CO (stereo not given) | -3.16% [at 35.3 µM] | –
50 | O=C(O)c1ccc(Cl)cc1Cl | -6.65% | –
